Data reported in PubChem BioAssay AID1949 (Southern Research Institute, 2009).
Out of some 100,000 compounds screened, about 1,600 (1.6%) were called active. Another 3% or so got no clear call; they are omitted. The rule behind the calls is not given here. Not all results are given here.

Assay: Mycobacterium tuberculosis H37Rv growth inhibition, cell based, confirmatory dose response (AID 1949);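 for inhibition: bacteria grown 7 days with compound before Alamar blue readout; 0% = untreated bacteria wells and 100% = bacteria with saturating antibiotic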
Settings: M. tuberculosis H37Rv growth inhibition; stronger effect = higher value
For `CN(c1cccc(NC(=O)c2ccccc2N(Cc2ccccc2)S(=O)(=O)c2ccccc2)c1)S(C)(=O)=O`, the inhibition was “inactive”. For `Cc1ccc(F)cc1NC(=O)CSc1ccc(Br)cc1`, the inhibition was 36% (inactive). In the case of `O=C(Oc1ccc2c3c(c(=O)oc2c1)CCC3)c1cccc(Cl)c1`, the inhibition is reported as “inactive”. With `Cc1ccc(-c2csc(NC(=O)CSc3ccc(Br)cc3)n2)cc1` the inhibition was “inactive”. In the case of `C=CCOc1ccc(C2C(C(=O)c3cccs3)=C(O)C(=O)N2CCN(CC)CC)cc1OC` (stereo not drawn), the inhibition is reported as “inactive”. With `CC(=O)C(C)n1c(=O)oc2ccc(Cl)cc21` (stereo not drawn) the inhibition was 0.0633% (inactive). With `Cc1cccc2c1N(C)C(=O)C2(O)CC(=O)c1ccco1` (stereo not drawn) the inhibition was “inactive”. In the case of `Cc1ccc(NC(=O)COc2ccc3c(C)c(Cc4ccccc4)c(=O)oc3c2C)cc1`, the inhibition is reported as “inactive”. For `CCCCOc1ccc(C2C(C(=O)c3ccco3)=C(O)C(=O)N2CCOC)cc1OC` (stereo not drawn), the inhibition was “inactive”. For `CCC(C)n1[nH]c(=O)c2c1NC(=O)CSC2c1ccc(Cl)cc1Cl` (stereo not drawn), the inhibition was 2.1% (inactive). With `Cc1ccc(S(=O)(=O)N(C)CC(=O)NCCCc2ccccc2)cc1` the inhibition was “inactive”. For `Cc1ccc(OCCCCCNCCO)cc1C`, the inhibition was “inactive”. In the case of `CC(=O)Nc1ccc(S(=O)(=O)Nc2ccc(Cc3ccncc3)cc2)cc1`, the inhibition is reported as “inactive”. For `COc1cc(OC)cc(C(=O)Nc2ccc(C(F)(F)F)cc2)c1`, the inhibition was “inactive”. For `CSc1cccc(NC(=O)CCSc2ccc(Cl)cc2)c1`, the inhibition was “inactive”. In the case of `N#Cc1ccc(Oc2ccc(NC(=O)C3CC=CCC3C(=O)O)cc2)cc1` (stereo not drawn), the inhibition is reported as “inactive”. For `CN(C(=O)CN1C(=O)c2ccccc2C1=O)C1CCCCC1`, the inhibition was “inactive”. In the case of `COc1ccc(OCCN(C)Cc2ccccc2)cc1`, the inhibition is reported as “inactive”. For `Cc1cc(S(=O)(=O)N2CCOCC2)ccc1F`, the inhibition was “inactive”. With `COc1ccc(Cl)cc1S(=O)(=O)Nc1ccccc1C` the inhibition was 4.41% (inactive). With `CCN(CC)C(=O)c1ccc(NC(=O)c2ccccc2I)cc1` the inhibition was “inactive”. For `Cc1cc(=O)oc2cc(Oc3nnnn3-c3ccccc3)ccc12`, the inhibition was “inactive”. In the case of `CCOc1ccc(NC(=O)Nc2ccc(C)cc2Br)cc1`, the inhibition is reported as “inactive”.
